Active and inactive are the calls of the source.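 How the source made its calls: active means compounds killing one labelled cell type while sparing the other, by normalised counts and ratio limits, not self-fluorescent; inactive means the rest.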
Assay: EMT-state selective cytotoxicity in co-culture – imaging, PC-3E GFP, TEM4-18 mCherry, primary screen (AID 1345086);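 further: cells exposed to compound for 72 h before imaging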;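 on red/green cell ratio (normalised): normalised mesenchymal count divided by normalised epithelial count so high means epithelial killing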
Settings: PC-3E GFP / TEM4-18 mCherry co-culture, imaging cell counts; at 1 µM; actives lie on both sides; counts scaled to control wells, 1 = unselective

SMILES	red/green cell ratio (normalised)
COc1ccc(-c2oc3cc(OC)c(OC)c(OC)c3c(=O)c2OC)cc1OC	1.2 (inactive)
COc1ccc2c(c1)OCC(Cc1ccc(O)c(OC)c1)C2=O (stereo not drawn)	0.93 (inactive)
COC1=CC(=O)C(O)=C/C1=C\C=C\c1ccccc1	1.11 (inactive)

Same assay, conditions: PC-3E GFP / TEM4-18 mCherry co-culture, imaging cell counts; measured here: epithelial PC-3E GFP cell survival; at 1 µM

SMILES	normalised cell number
C/C1=C/CC(C)(C)/C=C/C/C(C)=C/CC1	1.06
COc1cc(O)c(C(=O)/C=C/c2ccc(O)c(OC)c2)c(OC)c1	1.1
CC(=O)O[C@@H]1CC2C(C)(C)[C@H](O)C=C[C@]2(C)C2CC[C@@]3(C)[C@H](c4ccoc4)OC(=O)C4OC43[C@@]21C (stereo partly drawn)	1.17
CC1(C)C(=O)C=C[C@@]2(C)C1CC(=O)[C@]1(C)C2CC[C@@]2(C)[C@H](c3ccoc3)OC(=O)[C@H]3O[C@]321 (stereo partly drawn)	0.82
COc1ccc(-c2coc3c(O)c(O)c(OC)cc3c2=O)cc1	1.12
C=C[C@@H](C1=CC(=O)C(OC)=C(OC)C1=O)c1ccccc1	1.04
CC(=O)Oc1cc2c(c(C)c1OC(C)=O)CC=C1[C@@]2(C)CC[C@@]2(C)C3C[C@](C)(C(=O)O)CC[C@]3(C)CC[C@]12C (stereo partly drawn)	1.06
COc1ccc2oc3ccccc3c(=O)c2c1	1.2
C=CCCCCCCCCCCCc1ccco1	0.9
C#CCCCCCCCCCCCc1ccco1	1.01
COc1cc(OC)c2c(=O)c(O)c(-c3ccc(OC)c(OC)c3)oc2c1	1.23
O=C(/C=C/c1ccc(O)cc1)c1ccccc1O	1.02
O=C(/C=C/c1ccccc1)c1ccc(O)cc1O	1.05
CC(C)(N=NC(C)(C)C(=N)N)C(=N)N	1.17
O=c1cc(-c2ccccc2O)oc2cc(O)ccc12	0.97
CC[C@@H](C(=O)[C@@H](C)[C@@H](O)[C@H](C)[C@@H]1O[C@@H]([C@@H](CC)C(=O)O)CC[C@@H]1C)[C@H]1OC2(C=C[C@@H](O)[C@]3(CC[C@@](C)([C@H]4CC[C@](O)(CC)[C@H](C)O4)O3)O2)[C@H](C)C[C@@H]1C (stereo partly drawn)	0.55
CN(C)CC(=O)OC[C@@H](O)[C@@H](O)[C@H](O)[C@@H](O)C(=O)O	1.08
CNc1ccccc1C(=O)N1CCc2c([nH]c3ccccc23)C1=O	0.95
CC(=O)O[C@@H]1CC[C@@]2(C)C(CC[C@]3(C)C2CC=C2C4CC(C)(C)CC[C@]4(C(=O)O)CC[C@]23C)C1(C)C (stereo partly drawn)	1.04
CC(=O)Oc1ccc2c(c1C(C)C)CCC1C(C)(C)CCC[C@]21C (stereo partly drawn)	1.07

SMILES	normalised cell number
COc1ccc2c(c1)O[C@H]1c3ccc(OC)cc3OC[C@@H]21	1
O=c1cc(-c2ccc(O)cc2)oc2ccc(O)cc12	0.97
C=C[C@@]1(C)CC(=O)[C@@]2(O)[C@](C)(O1)[C@@H](O)[C@@H](O)C1C(C)(C)CC[C@H](O)[C@@]12C (stereo partly drawn)	0.91
C[C@@H]1O[C@@H](O[C@H]2[C@H](Oc3cc(O)c4c(=O)cc(-c5ccc(O)cc5)oc4c3)O[C@H](CO)[C@@H](O)[C@@H]2O)[C@H](O)[C@H](O)[C@H]1O	0.87
CC(=O)O[C@H]1C[C@@H](O)C(C)(C)C2C[C@@H](OC(C)=O)[C@]3(C)C(CC[C@@]4(C)[C@H](c5ccoc5)OC(=O)C5OC543)[C@]21C (stereo partly drawn)	0.84
CC1(C)CC[C@]2(C(=O)O)CC[C@]3(C)C(=CCC4[C@@]5(C)CC[C@@H](O)C(C)(C)C5CC[C@]43C)C2C1 (stereo partly drawn)	0.94
COc1cc2oc3cc(OC)c(OC)c(CC=C(C)C)c3c(=O)c2c(O)c1CC=C(C)C	1
COc1ccc([C@@H](C)C(=O)c2ccc(O)cc2O)cc1	0.96
COc1cc2c(cc1OC)-c1c(oc3cc(O)cc(O)c3c1=O)CO2	1.02
O=C(O)/C=C/C=C/c1ccc2c(c1)OCO2	0.9
COc1cc(OC)c(C(C)=O)c(O)c1C	0.98
CC(CCC(=O)O)[C@H]1CCC2C3C[C@H](O)[C@@H]4C[C@H](O)CC[C@]4(C)C3CC[C@@]21C (stereo partly drawn)	1.24
O=c1ccn([C@@H]2O[C@H](COP(=O)(O)OP(=O)(O)OP(=O)(O)O)[C@@H](O)[C@H]2O)c(=O)[nH]1	0.94
C[C@]12CCC3c4ccc(OC(=O)c5ccccc5)cc4CCC3C1CCC2=O (stereo partly drawn)	1.24
CC(C)c1ccc2c(c1)CCC1C(C)(C(N)=O)CCCC21C (stereo not drawn)	1.22
C=CCS(=O)C[C@H](N)C(=O)O (stereo partly drawn)	1.04
CCCc1cc(OC)c2c(c1)OCO2	0.92
COc1ccc(-c2oc3cc(OC)c(OC)c(OC)c3c(=O)c2OC)cc1OC	0.9
COc1ccc2c(c1)OCC(Cc1ccc(O)c(OC)c1)C2=O (stereo not drawn)	1.04
COC1=CC(=O)C(O)=C/C1=C\C=C\c1ccccc1	0.95
